Measured values as given in PubChem BioAssay (NCATS).
Inconclusive results are not listed. Where a call stands in place of a potency, no number is given. Activity calls are given as the source filed them. Calls come from the whole dose curve; as a rule, active = well fitted curve in the direction sought with a large enough effect; inconclusive = small, poorly fitted or top-dose-only effect, or another doubt; inactive = no such curve, though single readings can be large; an effect the other way counts as inactive or inconclusive.

Test: qHTS for compounds that reverse cellular toxicity of Amyloid beta (A-beta) peptide in yeast: LOPAC Validation Assay (AID 720559)
Details: yeast expressing A-beta; series mostly up to 46.1 µM
Outline: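 Yeast expressing toxic A-beta grown with pinned compounds at 30 C for 48 hr. Growth measured as absorbance at 600 nm; data normalized to DMSO and to an equimolar FeCl3/clioquinol mixture as positive control.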

| SMILES | outcome |
| --- | --- |
| C/C(O)=C(\C#N)C(=O)Nc1cc(Br)ccc1Br | inactive |
| N[C@@H](CCl)C(=O)O | inactive |
| c1ccc2c(c1)[I+]c1ccccc1-2 | inactive |
| C[N+]1(C)CCOC(O)(c2ccc(-c3ccc(C4(O)C[N+](C)(C)CCO4)cc3)cc2)C1 (centres undefined) | inactive |
| C[Se]C[C@H](N)C(=O)O | inactive |
| Cc1sc2ccccc2c1CC1=NCCN1 | inactive |
| Oc1ccc2c3c1O[C@H]1c4oc5ccccc5c4C[C@@]4(O)C(C2)N(CC2CC2)CCC314 (some centres undefined) | inactive |
| C[N+]1(C)CCN(c2ccccc2)CC1 | inactive |
| OCc1cnc[nH]1 | inactive |
| CCn1cnc2c(Nc3cccc(Cl)c3)nc(N[C@@H]3CCCC[C@@H]3N)nc21 | inactive |
| CN(C(=O)Cc1ccc(Cl)c(Cl)c1)C(CN1CCCC1)c1cccc(OCC(=O)O)c1 (centres undefined) | inactive |
| CCN1C[C@@]2(COC)C3[C@@H](OC)C4[C@@H]1C3([C@@H]1C[C@]3(O)[C@H](OC(=O)c5ccccc5)[C@@H]1[C@]4(OC(C)=O)[C@@H](O)[C@@H]3OC)[C@H](OC)C[C@H]2O | inactive |
| C=CCN1CC[C@]23c4c5ccc(O)c4O[C@H]2/C(=N/NC(=O)c2ccccc2)CC[C@@]3(O)[C@H]1C5 | inactive |
| C[C@@H]1O[C@H](C[N+](C)(C)C)CS1 | inactive |
| Nc1ccc(CCN2CCN(c3cccc(C(F)(F)F)c3)CC2)cc1 | inactive |
| CN1CC[C@@]2(C)c3cc(O)ccc3N(C)C12 (some centres undefined) | inactive |
| NC(N)=NOCC[C@H](N)C(=O)O | inactive |

| SMILES | outcome |
| --- | --- |
| COC(=O)N1CCN(C(=O)Cc2ccc(Cl)c(Cl)c2)C(CN2CCCC2)C1 (centres undefined) | inactive |
| CC(C)[C@@]1(NC(=O)[C@@H]2C[C@@H]3c4cccc5[nH]cc(c45)C[C@H]3N(C)C2)O[C@@]2(O)[C@@H]3CCCN3C(=O)[C@H](Cc3ccccc3)N2C1=O | inactive |
| NC(C(=O)O)c1cc(=O)[nH]o1 (centres undefined) | inactive |
| CO[C@H]1CC=C2CCN3CCC4=C(CC(=O)OC4)[C@]23C1 | inactive |
| c1ccc2c(N3CCNCC3)cccc2c1 | inactive |
| COc1ccc2[nH]c3c(c2c1)CCNC3 | inactive |
| NC(=O)CI | inactive |
| Cc1[nH]c2ccc(O)cc2c1CCN | inactive |
| CNc1ccc2oc(C[C@H]3O[C@@]4(CC[C@H]3C)O[C@H]([C@H](C)C(=O)c3ccc[nH]3)[C@H](C)C[C@H]4C)nc2c1C(=O)O | inactive |
| CN1CCC(c2c[nH]c3ccc(O)cc23)CC1 | inactive |
| C=CCN1CC[C@]23c4c5ccc(O)c4O[C@@H]2/C(=N/N=C2\CC[C@@]4(O)C6Cc7ccc(O)c8c7[C@@]4(CCN6CC=C)[C@@H]2O8)CC[C@@]3(O)C1C5 | inactive |
| NC(CCCCCP(=O)(O)O)C(=O)O (centres undefined) | inactive |
| NC(=O)COc1c(F)cc(SCCNS(=O)(=O)c2ccccc2)cc1F | inactive |
| C=CCN(C1=NCCN1)c1c(Cl)cccc1Cl | inactive |
| CC(=O)OCC1=C(C(=O)O)N2C(=O)[C@@H](NC(=O)CCC[C@@H](N)C(=O)O)[C@H]2SC1 | inactive |
| CCCN(CCC)C1Cc2cc(OC)c(OC)cc2C1 | inactive |
| CC(N)Cc1c[nH]c2ccc(O)cc12 (centres undefined) | inactive |

Test: qHTS for Activators of Parkin Expression: LOPAC Validation Assay (NLuc Reporter) (AID 720572)
Details: Parkin promoter NanoLuc reporter cells, luminescence; series mostly up to 46.1 µM
Outline: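 Neuronal line stably carrying a FLuc/NLuc coincidence reporter under the Parkin promoter, seeded 24 h, then dosed in 7-point series for 24 h at 37 C. NLuc luminescence read after FLuc; normalized to DMSO and positive control (100%).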

| SMILES | Potency |
| --- | --- |
| C/C(O)=C(\C#N)C(=O)Nc1cc(Br)ccc1Br | inactive |
| N[C@@H](CCl)C(=O)O | inactive |
| c1ccc2c(c1)[I+]c1ccccc1-2 | inactive |
| C[N+]1(C)CCOC(O)(c2ccc(-c3ccc(C4(O)C[N+](C)(C)CCO4)cc3)cc2)C1 (centres undefined) | inactive |
| Cc1sc2ccccc2c1CC1=NCCN1 | inactive |
| Oc1ccc2c3c1O[C@H]1c4oc5ccccc5c4C[C@@]4(O)C(C2)N(CC2CC2)CCC314 (some centres undefined) | inactive |
| C[N+]1(C)CCN(c2ccccc2)CC1 | inactive |
| OCc1cnc[nH]1 | inactive |
| CN(C(=O)Cc1ccc(Cl)c(Cl)c1)C(CN1CCCC1)c1cccc(OCC(=O)O)c1 (centres undefined) | inactive |
| C=CCN1CC[C@]23c4c5ccc(O)c4O[C@H]2/C(=N/NC(=O)c2ccccc2)CC[C@@]3(O)[C@H]1C5 | inactive |
| C[C@@H]1O[C@H](C[N+](C)(C)C)CS1 | inactive |
| Nc1ccc(CCN2CCN(c3cccc(C(F)(F)F)c3)CC2)cc1 | inactive |
| CN1CC[C@@]2(C)c3cc(O)ccc3N(C)C12 (some centres undefined) | inactive |
| NC(N)=NOCC[C@H](N)C(=O)O | inactive |
| COC(=O)N1CCN(C(=O)Cc2ccc(Cl)c(Cl)c2)C(CN2CCCC2)C1 (centres undefined) | inactive |
| CC(C)[C@@]1(NC(=O)[C@@H]2C[C@@H]3c4cccc5[nH]cc(c45)C[C@H]3N(C)C2)O[C@@]2(O)[C@@H]3CCCN3C(=O)[C@H](Cc3ccccc3)N2C1=O | inactive |
| NC(C(=O)O)c1cc(=O)[nH]o1 (centres undefined) | inactive |
| CO[C@H]1CC=C2CCN3CCC4=C(CC(=O)OC4)[C@]23C1 | inactive |
| c1ccc2c(N3CCNCC3)cccc2c1 | inactive |
| COc1ccc2[nH]c3c(c2c1)CCNC3 | inactive |
| Cc1[nH]c2ccc(O)cc2c1CCN | inactive |
| CNc1ccc2oc(C[C@H]3O[C@@]4(CC[C@H]3C)O[C@H]([C@H](C)C(=O)c3ccc[nH]3)[C@H](C)C[C@H]4C)nc2c1C(=O)O | inactive |
| CN1CCC(c2c[nH]c3ccc(O)cc23)CC1 | inactive |
| C=CCN1CC[C@]23c4c5ccc(O)c4O[C@@H]2/C(=N/N=C2\CC[C@@]4(O)C6Cc7ccc(O)c8c7[C@@]4(CCN6CC=C)[C@@H]2O8)CC[C@@]3(O)C1C5 | inactive |
| NC(CCCCCP(=O)(O)O)C(=O)O (centres undefined) | inactive |
| NC(=O)COc1c(F)cc(SCCNS(=O)(=O)c2ccccc2)cc1F | inactive |
| C=CCN(C1=NCCN1)c1c(Cl)cccc1Cl | inactive |
| CC(=O)OCC1=C(C(=O)O)N2C(=O)[C@@H](NC(=O)CCC[C@@H](N)C(=O)O)[C@H]2SC1 | inactive |
| CCCN(CCC)C1Cc2cc(OC)c(OC)cc2C1 | inactive |
| CC(N)Cc1c[nH]c2ccc(O)cc12 (centres undefined) | inactive |
